According to the supplement of paper PMC4466140:

Biological target: AgAbp1
Test: SPOT peptide array binding signal intensity (averaged, normalized) (arbitrary units (background-subtracted, floor 0; scale differs between SH3 domains)); higher = stronger binding of the SH3 domain to the peptide
Method in brief: (§1)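 Spot intensities were captured after detection with anti-GST antibody, an HRP-linked anti-mouse secondary and luminol, and quantified with Genespotter. The probes were GST-fused SH3 domains from four yeast species, produced in E. coli BL21(DE3), purified on glutathione Sepharose and incubated at 10 μg/ml overnight at 4°C on cellulose-bound synthetic 15-mer peptides with cysteines replaced by serines. Binding signal is the normalized, background-subtracted spot intensity averaged over replicates, and its arbitrary units differ between domains.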

Binder | SPOT peptide array binding signal intensity
NIKVLLNPKLGKPVK | 15

Biological target: AgBbc1
Test: as above
Method in brief: as §1

Binder | SPOT peptide array binding signal intensity
NIKVLLNPKLGKPVK | 10.2

Biological target: AgBem1-D1
Test: as above
Method in brief: as §1

Binder | SPOT peptide array binding signal intensity
NIKVLLNPKLGKPVK | 4

Biological target: AgBzz1-D1
Test: as above
Method in brief: as §1

Binder | SPOT peptide array binding signal intensity
NIKVLLNPKLGKPVK | 13

Biological target: AgBzz1-D2
Test: as above
Method in brief: as §1

Binder | SPOT peptide array binding signal intensity
NIKVLLNPKLGKPVK | 73.5

Biological target: AgCyk3
Test: as above
Method in brief: as §1

Binder | SPOT peptide array binding signal intensity
NIKVLLNPKLGKPVK | ≤ 0

Biological target: AgFus1
Test: as above
Method in brief: as §1

Binder | SPOT peptide array binding signal intensity
NIKVLLNPKLGKPVK | 316

Biological target: AgHof1
Test: as above
Method in brief: as §1

Binder | SPOT peptide array binding signal intensity
NIKVLLNPKLGKPVK | 17

Biological target: AgHse1
Test: as above
Method in brief: as §1

Binder | SPOT peptide array binding signal intensity
NIKVLLNPKLGKPVK | 760

Biological target: AgLsb1
Test: as above
Method in brief: as §1

Binder | SPOT peptide array binding signal intensity
NIKVLLNPKLGKPVK | ≤ 0

Biological target: AgLsb4
Test: as above
Method in brief: as §1

Binder | SPOT peptide array binding signal intensity
NIKVLLNPKLGKPVK | 61

Biological target: AgMyo5
Test: as above
Method in brief: as §1

Binder | SPOT peptide array binding signal intensity
NIKVLLNPKLGKPVK | 2.5

Biological target: AgNbp2
Test: as above
Method in brief: as §1

Binder | SPOT peptide array binding signal intensity
NIKVLLNPKLGKPVK | 31.5

Biological target: AgRvs167
Test: as above
Method in brief: as §1

Binder | SPOT peptide array binding signal intensity
NIKVLLNPKLGKPVK | 4

Biological target: AgSho1
Test: as above
Method in brief: as §1

Binder | SPOT peptide array binding signal intensity
NIKVLLNPKLGKPVK | 108

Biological target: AgSla1-D1-D2
Test: as above
Method in brief: as §1

Binder | SPOT peptide array binding signal intensity
NIKVLLNPKLGKPVK | 39.5

Biological target: AgSla1-D3
Test: as above
Method in brief: as §1

Binder | SPOT peptide array binding signal intensity
NIKVLLNPKLGKPVK | 7.5

Biological target: CaAbp1-D1
Test: as above
Method in brief: as §1

Binder | SPOT peptide array binding signal intensity
NIKVLLNPKLGKPVK | 407

Biological target: CaAbp1-D2
Test: as above
Method in brief: as §1

Binder | SPOT peptide array binding signal intensity
NIKVLLNPKLGKPVK | 32.5

Biological target: CaBbc1
Test: as above
Method in brief: as §1

Binder | SPOT peptide array binding signal intensity
NIKVLLNPKLGKPVK | 15.2

Biological target: CaBem1-D1
Test: as above
Method in brief: as §1

Binder | SPOT peptide array binding signal intensity
NIKVLLNPKLGKPVK | 0.5

Biological target: CaBzz1-D1
Test: as above
Method in brief: as §1

Binder | SPOT peptide array binding signal intensity
NIKVLLNPKLGKPVK | 160

Biological target: CaBzz1-D2
Test: as above
Method in brief: as §1

Binder | SPOT peptide array binding signal intensity
NIKVLLNPKLGKPVK | 48.5

Biological target: CaCyk3
Test: as above
Method in brief: as §1

Binder | SPOT peptide array binding signal intensity
NIKVLLNPKLGKPVK | ≤ 0

Biological target: CaFus1
Test: as above
Method in brief: as §1

Binder | SPOT peptide array binding signal intensity
NIKVLLNPKLGKPVK | 968

Biological target: CaHof1
Test: as above
Method in brief: as §1

Binder | SPOT peptide array binding signal intensity
NIKVLLNPKLGKPVK | ≤ 0

Biological target: CaHse1
Test: as above
Method in brief: as §1

Binder | SPOT peptide array binding signal intensity
NIKVLLNPKLGKPVK | 9

Biological target: CaLsb1
Test: as above
Method in brief: as §1

Binder | SPOT peptide array binding signal intensity
NIKVLLNPKLGKPVK | 2

Biological target: CaLsb4
Test: as above
Method in brief: as §1

Binder | SPOT peptide array binding signal intensity
NIKVLLNPKLGKPVK | 16

Biological target: CaMyo5
Test: as above
Method in brief: as §1

Binder | SPOT peptide array binding signal intensity
NIKVLLNPKLGKPVK | 4.5
